VP16 counter – VP16 counterscreen qHTS for inhibitors of ROR gamma transcriptional activity; AID 2546, 2010; 3.5% of 310,000 active; Potency, µM (doses to about 53.6 µM), inactives show at the top dose activity, negative = inhibition, actives largely listed as inhibitors; Drosophila S2 Gal4-VP16 UAS-luciferase, luminescence, 20 h;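 further: Gal4-VP16 expression switched on by copper sulfate through the metallothionein promoter; nearly all actives have a fitted effect of over 50% in size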
Tau fibril ThT – qHTS for Inhibitors of Tau Fibril Formation, Thioflavin T Binding; Microtubule-associated protein tau (Homo sapiens), P10636; recombinant tau K18 P301L, heparin-induced fibrillization, ThT fluorescence; Potency, µM (titrated, usually from 57.4 µM), for the others: at the top dose activity, negative = inhibition, usual class: inhibitors; 2.1% of 270,000 active; AID 1460, 2008; further: nearly all actives have a fitted effect of over 55% in size
Target sequence (P10636 561-689 P618L limits assumed): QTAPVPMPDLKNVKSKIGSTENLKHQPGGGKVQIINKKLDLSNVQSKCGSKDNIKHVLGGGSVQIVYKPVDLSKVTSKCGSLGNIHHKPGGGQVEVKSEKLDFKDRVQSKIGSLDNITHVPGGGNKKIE
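Heparin-induced fibrillization of the P301L-mutant K18 repeat-domain fragment of human tau was followed by ThT binding in quantitative high-throughput format.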
Tau fibril FP – qHTS for Inhibitors of Tau Fibril Formation, Fluorescence Polarization; K18 P301L tau heparin fibrillization, Alexa594 FP, 6 h; Microtubule-associated protein tau (Homo sapiens), P10636; AID 1468, 2008; Potency, µM (series often up to 57.7 µM), without a hit: top-dose activity, negative = inhibition, hits mostly inhibitors; 0.39% of 280,000 active; further: nearly all actives have a fitted effect of over 55% in size
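Steps: dispense K18 P301L tau (15 uM plus 0.24 uM Alexa 594 tracer, final) in pH 7 sodium acetate; add compound; add heparin (20 uM final); incubate 6 hr, 37 C; add ThT (30 uM final); after 1 hr ambient, read FP.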
Tau fluor cs – Counterscreen qHTS for Inhibitors of Tau Fibril Formation, Fluorescence Polarization | tau K18 P301L Alexa594 fluorescence, heparin fibrillization | Potency, µM (doses to about 57.7 µM), without a hit: at the top dose activity change, negative = decrease | 0.93% of 280,000 active; further: nearly all actives have a fitted effect of over 55% in size
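Human tau K18 P301L (15 uM unlabeled, 0.24 uM Alexa 594-labeled) in 100 mM sodium acetate pH 7 with 20 uM heparin, 6 hr at 37 C. ThT 30 uM added, 1 hr ambient; Alexa 594 FP and total fluorescence read at 555/632 nm.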
RORg inh – qHTS for inhibitors of ROR gamma transcriptional activity | Nuclear receptor ROR-gamma (Mus musculus), P51450 | Drosophila S2 Gal4-RORgamma UAS-luciferase reporter, 20 h | Potency, µM (doses to about 53.6 µM), for inactives: top-dose activity change, negative = inhibition, actives largely listed as inhibitors | 5.4% of 310,000 active; further: nearly all actives have a fitted effect of over 60% in size
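Luciferase reporter read in Schneider cells carrying Gal4-RORγ (mouse) and UAS-Photinus luciferase; cells given compound 1 h before 700 uM copper sulfate induction, then incubated 20 h at ambient temperature.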
Numbers without * were called inactive; ? = inconclusive; · = no result given; [ ] = remark or other dose. An excerpt weighted towards active compounds, which were near 7.3% of everything screened. The call rests on the fitted dose curve; in most records, active means well fitted curve in the direction sought with a large enough effect; inconclusive means small, poorly fitted or top-dose-only effect, or another doubt; inactive means no such curve, though single readings can be large; an effect the other way counts as inactive or inconclusive. On the % scale 0 is the no-effect control and ±100 the full control effect; potency means the concentration at half of the fitted maximal effect.

SMILES | VP16 counter | Tau fibril ThT | Tau fibril FP | Tau fluor cs | RORg inh
O=C1C2=C(c3ccccc31)[N+](=O)C1CCCCC1N2[O-] (configuration not stated) | 0.3% | 15.8µM* | ? | -25.7% | -30.3%
CC1(C)S[C@@H]2[C@H](NC(=O)COc3ccccc3)C(=O)N2[C@H]1C(=O)O | ? | -11.3% | -4.7% | -6.8% | 7.4%
COc1ccc(-c2cnc(C)o2)cc1S(=O)(=O)Nc1ccc(F)cc1F | · | -2.5% | -7.4% | -9.5% | ·
O=C(CC12CC3CC(CC(C3)C1)C2)NC(=S)N1CCCCC1 | 3.55µM* | -7.9% | -2.3% | -14.1% | 4.47µM*
COc1cc(NS(=O)(=O)c2ccc(N/C=C(\C=O)c3nc4ccccc4o3)cc2)nc(OC)n1 | ? | -15.8% | -5.0% | -9.4% | 8.91µM*
CC(C)(C)c1nnc2sc(SCC(=O)c3ccccc3)nn2c1=O | · | ? | -3.9% | -7.0% | 1.6%[0.365 µM]
Cn1cccc1C(=O)Nc1nc(-c2ccccn2)cs1 | 3.98µM* | 6.1% | 3.2% | 4.8% | 1.58µM*
Cn1ncc2c(Nc3ccc(Br)cc3)nc(Nc3ccc(Br)cc3)nc21 | ? | ? | 10µM* | ? | -26.8%
CC(C)Oc1ccc(CCc2n[nH]c(=S)n2-c2ccccc2)cc1 | -11.0% | -10.0% | -4.7% | -6.2% | 7.08µM*
Cc1ccc(OCC(=O)N2N=C(c3ccncc3)CC2(O)C(F)(F)F)cc1C (configuration not stated) | -15.1% | -8.7% | -2.9% | -6.4% | 3.98µM*
COc1c(Cl)cc(Cl)cc1/C=N/NC(=O)c1nnn(-c2nonc2N)c1CN1CCC(C)CC1 | -2.6% | · | · | · | -25.8%
CCN(CC)C(=O)C1CCCN(c2ncnc3c2nc2n3CCCCC2)C1 (configuration not stated) | · | 2.0% | 1.0% | 4.6% | ·
O=C(CS(=O)c1ccc(C(F)(F)F)cc1[N+](=O)[O-])Oc1ccc(Cl)cc1 (configuration not stated) | ? | 22.4µM* | ? | ? | ?
O=C(CN1C(=O)CSc2ccc(S(=O)(=O)N3CCOCC3)cc21)NCc1ccc(F)cc1 | 2.5% | · | · | · | -20.9%
CC(C)CC1=NN(C(=O)c2ccco2)C(O)(C(F)(F)F)C1 (configuration not stated) | 14.1µM* | -8.9% | 4.5% | -7.9% | 6.31µM*
COc1c(C(=O)NC(=S)Nc2nnn(C)n2)cc2ccccc2c1Br | 3.98µM* | · | · | · | 2.51µM*
COc1ccc(C(=O)Nc2ccc3c(c2)OCCO3)cc1 | ? | -11.9% | 11.5% | 1.0% | ?
NS(=O)(=O)c1ccc(Nc2nc3ccccc3nc2NS(=O)(=O)c2cccc([N+](=O)[O-])c2)cc1 | 8.7% | 11.2µM* | 8.4% | ? | 25.6%
Cc1cc2c(C)nc(N/N=C/c3ccc([N+](=O)[O-])cc3)nc2o1 | 6.7% | 3.16µM* | 4.4% | -10.9% | ?
CC1CCN(c2nc3ccc(C(=O)N4CCN(Cc5ccc6c(c5)OCO6)CC4)cc3s2)CC1 | 7.08µM* | ? | 12.0% | -9.3% | ?
CCCCCCCCCCCC(=O)N1CC(=O)NC(=O)C1 | -7.1% | -10.1% | 11.5% | -4.6% | -10.5%
Cc1cccc(NC(=S)NCc2ccncc2)c1C | 1.7% | -1.9% | -10.1% | -4.6% | -13.5%
Cn1c(NC(=S)Nc2ccccc2)nc2ccccc21 | 1µM* | ? | 6.7% | -13.8% | 0.501µM*
CC(C)(C)C(=O)NC(=S)NCc1ccccc1 | ? | 0.7% | -3.5% | -4.0% | 7.08µM*
O=C(NC(=S)Nc1nc2c(s1)CCCC2)c1ccccc1 | 0.631µM* | 0.0% | 3.5% | 4.6% | 0.562µM*
Cc1ccc(/C=C/C(=O)c2cc(Br)ccc2OC(=O)c2ccco2)cc1 | 1.8%[0.365 µM] | ? | 12.6% | -8.2% | ?
CCOc1ccc(/C=C2/SC(=S)N(CCC(=O)Nc3ccc(C(=O)O)cc3)C2=O)cc1 | 3.6% | · | · | · | ?
CCCCCCOc1ccc(C(=N)N(CCCC)CCCC)c2ccccc12 | 22.4µM* | · | · | · | ?
COc1ncc2nc(-c3cccs3)c(=O)n(CCc3ccccc3)c2n1 | 25.3% | · | · | · | 10.0%
COc1cccc(C(=O)Nc2cccc(C(=O)OCc3cc(=O)n4c(C)csc4n3)c2)c1 | · | -6.6% | -14.1% | -7.3% | ·

High-throughput results from PubChem.
